Screens as filed in PubChem BioAssay.
Only some compounds are listed: those with a hit (about 4.6% of all), similar ones and a draw of the others.
D1 agonist – human D1 receptor agonism; actives 1% (n = 360,000); P21728; HEK293 T-REx D1 cells, calcium flux, agonist mode; activation, % at 2 µM
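Agonism was scored from calcium flux recorded over 180 s (1 read/s) after pintool compound addition, following a 10-cycle baseline. Cells were inducible force-coupled HEK293 TREx D1, plated overnight at 30 C and loaded with no-wash calcium dye.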
D1 potentiator – human D1 dopamine receptor positive modulation; HEK293 TREx D1 cells, calcium flux, dopamine EC20 potentiation; potentiation, % at 10 µM; actives 0.036% (n = 360,000); in the data active means potentiation above about 30%
TRHR agonist – TRH receptor (human) agonism. P34981. TRHR cells, calcium flux fluo-8, FDSS agonist mode. activation, % at 2 µM. actives 0.18% (n = 360,000)
Target sequence (P34981 whole entry, looked up): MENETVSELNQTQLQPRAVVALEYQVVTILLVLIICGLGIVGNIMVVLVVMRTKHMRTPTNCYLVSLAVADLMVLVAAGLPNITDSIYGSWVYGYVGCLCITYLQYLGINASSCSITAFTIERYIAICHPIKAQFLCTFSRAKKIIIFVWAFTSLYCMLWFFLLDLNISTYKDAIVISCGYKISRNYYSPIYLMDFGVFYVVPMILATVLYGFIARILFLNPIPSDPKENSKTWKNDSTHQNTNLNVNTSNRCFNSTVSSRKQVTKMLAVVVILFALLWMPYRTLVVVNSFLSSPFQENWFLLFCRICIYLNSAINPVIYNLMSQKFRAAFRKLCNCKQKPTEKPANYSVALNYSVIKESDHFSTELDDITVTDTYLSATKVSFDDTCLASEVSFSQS
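In this calcium-flux screen, cells bearing human TRHR are dye-loaded with fluo-8, baselined for 10 cycles, then exposed to library compounds; positive kinetic calcium responses during the agonist phase mark hits, with TRH as control.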
TRHR enhancer – allosterically enhances the human TRH receptor; P34981; TRHR cells, fluo-8 calcium fluorescence, EC20 TRH enhancement; enhancement, % at 2 µM; actives 0.66% (n = 360,000); AID 493056; in the data active means enhancement above about 30%
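TRHR-expressing cells loaded with fluo-8 calcium dye were read kinetically (ex 480/em 530) during compound addition, then stimulated with an EC20 of TRH (10 nM final). Enhancement of the Gq-mediated intracellular calcium response was scored.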
D1 antag – human D1 dopamine receptor antagonism; HEK293 TREx D1 cells, calcium flux, dopamine EC80; active compounds read low; actives 3.2% (n = 360,000); activity change, negative = inhibition, % at 10 µM; in the data active means activity change below about -30%
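HEK293 T-REx cells expressing inducible, force-coupled D1 receptor; no-wash Ca dye, 30–90 min RT. Cmpd → 180 s read at 1 Hz → EC80 DA → 180 s read.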
Hits are given with their value; 0 = inactive; - = not tested or not shown; ! = not confirmed by another sample. Unless noted, no stated cut-off is given here; in the data, active means activation above about 30%; inactive means the rest.

SMILES	D1 agonist	D1 potentiator	TRHR agonist	TRHR enhancer	D1 antag
OCCNCc1c(OCc2ccc(Cl)cc2)ccc2ccccc12	160	0	0	0	-38
CCOC(=O)N1CCC(Nc2c(NCCCN3CCN(C4CCCCC4)CC3)c(=O)c2=O)CC1	0	0	0	0	-43
COC(=O)c1c(SC)nc2ccccc2c1OCc1ccccc1C	0	0	0	0	0
CCOc1ccc(C(C)NC(=S)NCc2ccc(F)cc2)cc1 (configuration not stated)	59	0	0	0	0
CCOc1cc(CNCCN2CCOCC2)ccc1OCc1ccccc1Cl	37	0	0	0	0
Cn1cc(CNC(=O)COc2ccc(Cl)cc2Cl)cn1	0	0	0	0	0
COc1ccc(N2CCN(C(=O)C(=O)c3cn(CC(=O)N4CCCCCC4)c4ccccc34)CC2)cc1	0	0	0	0	-58.0
O=C(Cc1ccc([N+](=O)[O-])cc1)Nc1ccc2c(c1)OCO2	0	0	0	0	0
C/C(=N\Nc1ccc(C(=O)O)cc1)c1ccc(Br)cc1	0	0	0	0	0
O=C(O)C1CCCCC1C(=O)Nc1ccccc1Nc1ccccc1 (configuration not stated)	0	0	0	0	-41
CCOc1ccc(S(=O)(=O)N2CCC(n3c(C)nc4cccnc43)CC2)cc1	34	0	0	0	0
COc1ccc(C2=C(C)C(=NCc3ccc(OC(C)C)cc3)NS2(=O)=O)cc1	0	0	0	0	0
COc1ccccc1CCC(=O)OCC(=O)Nc1ccc(C)c(S(=O)(=O)N2CCCCC2)c1	0	0	0	0	-33
N#Cc1ccc(COc2ccc(CCO)cc2-n2nc3ccccc3n2)cc1	0	0	0	0	0
O=C(N/N=C\C=C\c1ccc2c(c1)OCO2)c1cccnc1	0	0	0	0	-39
COCCOC(=O)C1=C(C)NC(=O)NC1c1cn(-c2ccccc2)nc1-c1ccccc1 (configuration not stated)	0	0	0	0	0
CCOc1ccc(-n2cc(C(=O)Nc3ccccc3OCC)c3cc(OC)c(OC)cc3c2=O)cc1	0	0	0	0	0
CCc1c(C)sc(NC(=O)c2cc3nc(-c4ccc(OC)cc4)cc(C(F)(F)F)n3n2)c1C(=O)OC	0	0	0	0	0
COc1ccc2oc(=O)c(C(=O)Nc3cccc(C(=O)O)c3)cc2c1	0	0	0	0	0
COc1cc2c(cc1OC)C(COc1ccccc1OC)N(C(C)=O)CC2 (configuration not stated)	0	0	0	0	-48.5
O=C(c1ncc[nH]1)c1cccs1	0	0	0	0	0
O=C(CCc1ccccc1)N1CCN(S(=O)(=O)c2cccs2)CC1	0	0	0	0	-39.7
CCc1ccc(NC(=O)C2CCN(c3nc(-c4ccc(OC)cc4)no3)CC2)cc1	0	0	0	0	0
CCC(=O)NCCc1nc2cc(NC(=O)c3cccc(Br)c3)ccc2n1C	0	0	0	0	0
Cc1ccc2sc(N(CCCN(C)C)C(=O)CCS(=O)(=O)c3ccccc3)nc2c1C	64	0	0	0	0
SMILES	D1 agonist	D1 potentiator	TRHR agonist	TRHR enhancer	D1 antag
Cc1nn(Cc2cccc(C(=O)NN)c2)c(C)c1Cl	0	0	0	0	0
COc1ccc(OCc2cc(C(=O)N(C)CCC3CCOCC3)no2)c(Cl)c1	0	0	0	0	-41
Cc1cccc(OCC(=O)N(Cc2ccc(C(C)(C)C)cc2)Cc2ccco2)c1	0	0	0	0	0
COc1ccccc1OCCSc1nc2ccccc2c(=O)[nH]1	0	0	0	0	-41
CNC(=O)C(=O)NCC1OCCCN1S(=O)(=O)c1ccc(F)cc1C (configuration not stated)	0	0	0	0	-54
CC(C)(C)c1ccc(C(=O)NCCc2csc(-c3ccc(Cl)cc3)n2)cc1	0	0	0	0	0
OC(COc1cccc2ccccc12)CN1CCN(c2cccc(Cl)c2)CC1 (configuration not stated)	0	0	0	0	0
CC1=Nc2cc(C(=O)NC3CCCC3)ccc2Sc2ccc(Cl)cc21	0	0	0	0	0
COc1ccc(NS(=O)(=O)c2ccc(NC(=O)C3CC3)cc2)cc1	0	0	0	0	-87
CCOc1ccc(Sc2cc(C(=O)NCc3ccccc3Cl)c3ccccc3n2)cc1	0	0	0	0	-36
Cc1cc(C)c(NC(=O)CCn2c(=O)c3cccn3c3ccccc32)c(C)c1	0	0	0	0	-49
COc1ccccc1NC(=O)c1cn(-c2ccccc2)nc1-c1ccccc1	0	0	0	0	0
COC(=O)c1ccccc1NC(=O)c1cnc2c(-c3cccc(C)c3)c(C)nn2c1C	0	0	0	0	0
O=C(NCCCN1CCN(c2ccccc2F)CC1)c1cc2c(s1)-c1ccccc1OC2	0	0	0	0	-45.7
O=C(N/N=C/c1cc(Br)ccc1O)c1ccccc1Cl	0	0	0	0	-42
Cc1ccccc1C(=O)Nc1ccc(C(=O)N/N=C/c2ccc(O)cc2)cc1	0	0	0	0	0
COc1ccc(C)c2sc(N(CCCN(C)C)C(=O)c3ccc4c(c3)OCCO4)nc12	66.4	0	0	0	0
CC(C)CNC(=O)CC(=O)N/N=C/c1ccc(F)cc1	0	0	0	0	0
C=CCc1ccccc1OCC(O)CN1CCN(c2ccc(C)cc2)CC1 (configuration not stated)	0	0	0	0	-49.8
COC(=O)c1cn(CC(=O)N2CCCCCC2)c2ccccc12	0	0	0	0	0
CCC(=O)N1CCc2cc(S(=O)(=O)NC(C(=O)NCc3ccccc3)C(C)C)ccc21 (configuration not stated)	0	0	0	0	0
O=C(Nc1cccc(Cl)c1)C1CCCN(c2nn3cc(-c4ccc(F)cc4)nc3s2)C1 (configuration not stated)	0	0	0	0	0
O=C(O)c1ccc(CSc2nc(-c3ccc(Cl)cc3)cc(C(F)(F)F)n2)cc1	37	0	0	0	0
CC(C)c1ccc(NC(=O)N2CCN(c3ccc(Cl)c(Cl)c3)CC2)cc1	0	0	0	0	0
COc1ccc(N=C2NC(=O)C(CC(=O)NCCc3ccc(OC)c(OC)c3)S2)cc1 (configuration not stated)	0	0	0	0	-38
SMILES	D1 agonist	D1 potentiator	TRHR agonist	TRHR enhancer	D1 antag
Oc1ccc(-c2nc3ccccc3s2)c(O)c1	0	0	0	0	-36.8
CN(Cc1ccccc1)C(=O)COC(=O)c1ccccc1NS(=O)(=O)c1cccc(N)c1	0	0	0	0	-31.7
COc1ccc2oc(C(=O)OCC(=O)NC3CCCC3)c(C)c2c1	0	0	0	0	-37
CSCCC(NC(=O)c1ccc(Cl)cc1)C(=O)OCC(C)=O (configuration not stated)	0	0	0	0	0
CC(=O)Nc1ccc(OCc2nnc(-c3ccccc3)o2)cc1	0	0	0	0	-48
Cc1ccc(NC(=O)Cc2ccc(F)cc2)cc1	0	0	0	0	0
COc1cc(C2C(C#N)=C(C)NC3=C2C(=O)c2ccccc23)cc(OC)c1OC (configuration not stated)	0	0	0	0	-53
